From PubChem BioAssay (Tox21) come the findings set out here.

Several values for one entry are separate records, joined by “and”; a condition that tells them apart may be missing. Identical values can stand only once. Records with an inconclusive call do not appear. Where a call stands in place of a potency, no number is given. A number with no mark means an inactive call. Activity calls are given as the source filed them. Calls come from the whole dose curve; as a rule, active = well fitted cell-killing curve with a large enough effect in the repeat runs; inconclusive = weak or mixed curves, or effect the other way; inactive = no such curve, though single readings can be large or run the other way.
Potency is the fitted concentration of half-maximal effect.

The test in a line: Caspase-3/7 induction in CHO-K1 cells by small molecules, qHTS cell viability counter screen (AID 1346979). Note: nearly all actives have a fitted effect of over 35% in size. The note with it: CellTiter-Fluor fluorescence, 17 h; series mostly up to 92.4 µM. In a few lines:
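Cells (CHO-K1, wild type) are plated at 1,500 per well and incubated 5hr. Test compounds in DMSO are then pinned in, followed by 16hr at 37C and 5% CO2. Viability is read by CellTiter-Fluor fluorescence after 1hr.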
As to `N[C@@H](CSSC[C@H](N)C(=O)O)C(=O)O`, the activity change, negative = cytotoxicity was -1.36% [at 0.349 µM].

In the case of `Clc1cc(Cl)c(-c2c(Cl)c(Cl)cc(Cl)c2Cl)cc1Cl`, the Potency result was “inactive”. For the compound `CCCCCCCCCCCCOC(=O)c1cc(O)c(O)c(O)c1`, the Potency was 9.65 µM (active) and 7.7 µM (active).

As for `C[C@H]1O[C@@H](O[C@H]2[C@@H](O)C[C@H](O[C@H]3[C@@H](O)C[C@H](O[C@H]4CC[C@@]5(C)[C@H](CC[C@@H]6[C@@H]5C[C@@H](O)[C@]5(C)[C@@H](C7=CC(=O)OC7)CC[C@]65O)C4)O[C@@H]3C)O[C@@H]2C)C[C@H](O)[C@@H]1O`, the Potency result was “inactive”.

Regarding `CCCC(C)CCC(C)=O` (stereo unspecified), the Potency entry was “inactive”. Turning to `COc1cc(C(=O)NS(=O)(=O)c2ccccc2C)ccc1Cc1cn(C)c2ccc(NC(=O)OC3CCCC3)cc12`, the Potency result was “inactive”. The same measure, in the same setting: next, `C=C1C(C)(C)[C@@]2(Cl)C(Cl)[C@]1(Cl)C(Cl)(Cl)C2(Cl)Cl` (stereo partly specified): 60 µM (active). Still for that read-out and setting: for `CCCCCCCCCCCCCC[n+]1ccccc1` the value was 27.3 µM (active); for `CCCCCCC(C)OC(=O)COc1nc(F)c(Cl)c(N)c1Cl` (stereo unspecified), “inactive”; for `c1cc(OCC2CO2)cc(OCC2CO2)c1` (stereo unspecified), 60.6 µM (active). Take `COc1ccccc1C=O`: the Potency entry is “inactive”. Still for that read-out and setting: for `CNC(=O)c1cc(Oc2ccc(NC(=O)Nc3ccc(Cl)c(C(F)(F)F)c3)cc2)ccn1` the value was 26.6 µM (active); for `Brc1ccccc1-c1ccccc1`, “inactive”; for `COC(=O)NCCC[Si](OC)(OC)OC`, “inactive”. In the case of `O=C1OC(=O)c2cccc3cccc1c23`, the Potency entry was “inactive”. Still for that read-out and setting: for `CCN(CC)CCNc1ccc(CO)c2sc3ccccc3c(=O)c12` the value was 23.7 µM (active).
